Pf Dd2 inh: blocks growth of Plasmodium falciparum Dd2 parasites | activity change, % at 10 µM | P. falciparum Dd2 growth, SYBR Green, 72 h; hits give low values | 2.3% of 94,000 active; in the data active = activity change below about -80%; inconclusive = no clear call, values can overlap the other calls
T cruzi growth-1: inhibitors of T. cruzi proliferation; inhibition, % at 8.34 µM; AID 624255; 5.9% of 77,000 active; T. cruzi beta-gal in NIH3T3, GalScreen luminescence, 90 h;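 active = mean inhibition above about 93%, with at least 55% of replicates each passing it, limit read from the data, passing the limit was not always enough; inconclusive = only one of those two conditions holds; inactive = neither condition holds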
C diff growth: blocks growth of Clostridium difficile; Clostridium difficile clinical isolate growth, OD600, 24 h; hits give low values; growth activity, negative = inhibition, % at 16 µg/mL (by protocol); 0.25% of 86,000 active;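 active = mean growth activity at or below -80% and every replicate also at or below -80%; inconclusive = mean at or below -80% but some replicate above -80%; inactive = mean growth activity above -80%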;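 note: 0% = DMSO wells and -100% = levofloxacin 16 µg/mL wells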
T cruzi growth-2: inhibitors of T. cruzi proliferation; T. cruzi beta-gal in NIH3T3, GalScreen luminescence, 90 h; 72% of 5,600 active; shares compounds with T cruzi growth-1; inhibition, % at 8.35 µM;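 active = mean replicate inhibition above about 95% and at least 55% of replicates individually reaching it, limit read from the data; inconclusive = only one of the two criteria is met; inactive = neither criterion is met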
T cruzi growth-3: blocks T. cruzi growth in NIH3T3 host cells. T. cruzi beta-gal in NIH3T3, GalScreen luminescence, 90 h. inhibition, % at 2.09 µM. AID 651740. 21% of 5,600 active. shares compounds with T cruzi growth-1;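 active = mean inhibition above about 95%, with at least 55% of replicates also reaching it, limit read from the data; inconclusive = meets just one of the two conditions; inactive = meets neither condition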;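 note: plate controls were neutral control median for no effect and positive control median for full effect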
NIH3T3 tox: cytotoxicity in mouse NIH/3T3 fibroblasts | cytotoxicity (signal decrease), % at 8.35 µM | NIH/3T3 viability, CellTiter-Glo ATP luminescence, 90 h | shares compounds with T cruzi growth-1 | 14% of 5,600 active;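 active = mean signal decrease across replicates above about 35% based on untreated-well scatter, with enough replicates individually passing, limit read from the data; inconclusive = no rule stated though some were filed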;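 note: 0% = median of neutral control wells and 100% = median of positive control wells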
NIH3T3 tox 2: kills mouse NIH/3T3 fibroblasts. shares compounds with T cruzi growth-1. NIH/3T3 viability, CellTiter-Glo ATP luminescence, 90 h. inhibition, % at 24.9 µM. 56% of 5,600 active. AID 651744;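 active = mean loss of cell viability signal at or above a set limit, and enough replicates individually reaching it; inconclusive = meets only the mean limit or only the replicate share; inactive = meets neither condition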;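 note: 0% = median of neutral control wells and 100% = median of positive control wells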
Starred values were filed as active, the others as inactive; ? = inconclusive; / = no result given. Only some compounds are listed: those with a hit (about 6.7% of all), similar ones and a draw of the others.

SMILES	Pf Dd2 inh	T cruzi growth-1	C diff growth	T cruzi growth-2	T cruzi growth-3	NIH3T3 tox	NIH3T3 tox 2
C[C@H](CO)N1C[C@H](C)[C@@H](CN(C)Cc2ccc(Oc3ccccc3)cc2)Oc2c(NC(=O)NC3CCCCC3)cccc2C1=O	-19	?	4	108*	89	-14	106*
Cc1noc(C)c1NC(=O)N[C@@H]1CC[C@@H](CCNC(=O)C2CCC2)O[C@H]1CO	-9	/	2	/	/	/	/
N#C[C@H]1[C@@H](c2ccc(C3=CCCCC3)cc2)[C@H](CO)N1C(=O)NC1CCCCC1	30	100*	1	105*	83	41*	54*
COc1ccc(S(=O)(=O)N(C)C[C@H]2OCCCC[C@@H](C)Oc3ccc(NS(=O)(=O)c4ccccc4)cc3C(=O)N([C@@H](C)CO)C[C@H]2C)cc1	/	107*	-9	?	43	-6	3
CCCNC(=O)[C@H]1[C@H](CO)[C@H]2Cn3c(ccc(-c4ccccc4F)c3=O)[C@@H]1N2CC1CC1	0	50	-7	/	/	/	/
O=C(C[C@H]1C=C[C@H](NC(=O)c2ccncc2)[C@@H](CO)O1)Nc1ccccc1	39	/	-20	/	/	/	/
CCCC#Cc1ccc([C@@H]2[C@@H](C#N)N(C(=O)C3CCC3)[C@@H]2CO)cc1	-14	99*	-19	99*	28	30	33*
Cc1noc(C)c1NC(=O)Nc1ccc2c(c1)CC(=O)N([C@@H](C)CO)C[C@H](C)[C@@H](CN(C)C(=O)Nc1ccccc1)O2	1	-10	-2	/	/	/	/
CN1C(=O)c2cc(NC(=O)c3ccc(F)c(F)c3)ccc2OC[C@@H]2O[C@@H](CC(=O)N[C@H]3CCN(Cc4ccccc4)C3)CC[C@@H]21	/	101*	/	106*	68	3	10
COc1ccccc1CNC(=O)C[C@H]1CC[C@H](NC(C)=O)[C@@H](CO)O1	-1	-140	2	/	/	/	/
CN1C(=O)c2cc(NC(=O)c3ccc(Cl)cc3)ccc2OC[C@@H]2O[C@@H](CC(=O)NCc3cccc(F)c3)CC[C@@H]21	1	103*	4	103*	34	32	61*
CN(C)C(=O)C[C@H]1CC[C@H]2[C@H](COc3ccc(NC(=O)C4CCOCC4)cc3C(=O)N2C)O1	8	-59	-4	/	/	/	/
C[C@@H]1CN([C@@H](C)CO)C(=O)c2cc(NC(=O)Nc3ccccc3)ccc2O[C@H]1CN(C)Cc1ccc(Oc2ccccc2)cc1	-13	58	10	/	/	/	/
COc1ccccc1CNC(=O)C[C@@H]1CC[C@@H]2[C@H](COC[C@@H](O)CN2Cc2cccc(-c3ccncc3)c2)O1	/	92	6	/	/	/	/
CO[C@H]1CN(C)C(=O)c2ccc(NC(=O)NC(C)C)cc2OC[C@@H](C)N(C(=O)CC2CC2)C[C@@H]1C	4	25	-1	/	/	/	/
CCCNC(=O)N1[C@H](CO)[C@H](c2ccccc2)[C@@H]1CNC(=O)c1cccc(F)c1	1	98*	4	86	33	0	37
C[C@@H]1CN([C@H](C)CO)S(=O)(=O)c2ccc(C#Cc3ccccc3F)cc2O[C@@H]1CN(C)C	-62	6	1	/	/	/	/
CC(=O)N(C)C[C@H]1Oc2ncc(-c3cccc(C#N)c3)cc2C(=O)N([C@H](C)CO)C[C@H]1C	27	-14	-4	/	/	/	/
CO[C@H]1CN(C)C(=O)c2ccc(NC(=O)NC(C)C)cc2OC[C@H](C)N(Cc2ccccc2)C[C@H]1C	-47	34	/	/	/	/	/
O=C(C[C@H]1CC[C@H](NC(=O)Nc2cc(F)ccc2F)[C@@H](CO)O1)NCc1ccc2c(c1)OCO2	-24	-14	/	/	/	/	/
C[C@H]1CN([C@@H](C)CO)C(=O)c2cc(/C=C/c3ccccc3)cnc2O[C@@H]1CN(C)S(=O)(=O)c1ccccc1F	-70	126*	-7	104*	64	18	37*
Cc1ccc(S(=O)(=O)Nc2ccc3c(c2)C(=O)N([C@@H](C)CO)C[C@H](C)[C@H](CN(C)S(=O)(=O)c2ccc(Cl)cc2)O3)cc1	-9	/	43	/	/	/	/
COc1ccc(CN(C)C[C@@H]2Oc3ccc(NS(=O)(=O)c4cccs4)cc3C(=O)N([C@@H](C)CO)C[C@@H]2C)cc1	21	3	9	/	/	/	/
C[C@@H]1CCCCO[C@H](CN(C)C(=O)C2CCCCC2)[C@@H](C)CN([C@@H](C)CO)C(=O)c2cc(NC(=O)Nc3ccc(C(F)(F)F)cc3)ccc2O1	-88*	120*	7	98*	106*	-13	-8
CC(C)CC#Cc1ccc2c(c1)O[C@H](CN(C)C(=O)c1cccc(F)c1)[C@@H](C)CN([C@@H](C)CO)S2(=O)=O	-41	126*	4	99*	102*	25	106*
SMILES	Pf Dd2 inh	T cruzi growth-1	C diff growth	T cruzi growth-2	T cruzi growth-3	NIH3T3 tox	NIH3T3 tox 2
N#C[C@H]1[C@H](c2ccc(C#Cc3ccccc3F)cc2)[C@@H](CO)N1C(=O)C1CC1	-48	102*	-5	100*	100*	12	3
Cc1noc(C)c1S(=O)(=O)Nc1ccc2c(c1)CC(=O)N([C@@H](C)CO)C[C@@H](C)[C@@H](CN(C)S(C)(=O)=O)O2	19	6	-4	/	/	/	/
C[C@H]1CN([C@@H](C)CO)C(=O)c2cc(NC(=O)Cn3cnnn3)ccc2O[C@@H]1CN(C)S(=O)(=O)c1cn(C)cn1	31	24	/	/	/	/	/
O=C(C1CCCCC1)N1CC2(C1)[C@H](c1ccccc1)[C@H](CO)N2Cc1nccs1	-39	/	-4	/	/	/	/
C[C@@H]1CN([C@H](C)CO)S(=O)(=O)c2ccc(C3=CCCCC3)cc2O[C@@H]1CN(C)C(=O)Cc1ccccc1	-7	103	9	/	/	/	/
CCC(=O)N(C)C[C@H]1Oc2cc(C#CCN(C)C)ccc2S(=O)(=O)N([C@H](C)CO)C[C@H]1C	5	66	-1	/	/	/	/
CCNC(=O)C[C@@H]1CC[C@@H]2[C@@H](COc3ccc(NC(=O)Nc4cccc(C)c4)cc3C(=O)N2C)O1	2	32	2	/	/	/	/
CC(C)CC#Cc1ccc2c(c1)O[C@@H](CN(C)C(=O)c1cccc(F)c1)[C@H](C)CN([C@H](C)CO)S2(=O)=O	-61	110*	6	105*	91	31	105*
C[C@H](CO)N1C[C@H](C)[C@H](CN(C)Cc2ccc(C(=O)Nc3ccccc3N)cc2)Oc2ccc(N(C)C)cc2CC1=O	-77	72	-6	/	/	/	/
O=C(C[C@@H]1CC[C@H]2[C@@H](COC[C@@H](O)CN2Cc2ccc(Cl)cc2)O1)Nc1nccs1	-28	57	9	/	/	/	/
